The record followed here is PubChem BioAssay (NCI).

Compounds without any hit were thinned out: in the full panel of roughly 79,000, 15% have a hit. Unmarked numbers belong to inactive results. Calls of active or inactive are those of the source. No stated cut-off is given here; in the data, active means growth inhibition above about 70%; inactive means the rest.

The nature of the test: NCI Yeast Anticancer Drug Screen. Data for the bub3 strain (AID 167). The following applies: S. cerevisiae bub3 mutant strain, at 5.0 µM (retest, dose inferred, filed as 0.5), stronger effect = higher value. Put shortly: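 Screening used yeast with an engineered genetic alteration affecting cell cycle control. Compound-exposed cultures were compared with vehicle cultures, and reduced growth was taken as inhibition.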
Consider `CCOC(=O)CNC(=O)C1C2c3ccccc3C(c3ccccc32)C1C(=O)O` (stereo not given), for which the growth inhibition is 1%.

As to `O=[N+]([O-])c1ccc(NP(=S)(Nc2ccc([N+](=O)[O-])cc2)c2ccccc2)cc1`, the growth inhibition was 64%.

Regarding `O=P(c1ccccc1)(c1ccccc1)c1ccccc1.[Cl][Sn]([c]1ccccc1)([c]1ccccc1)[c]1ccccc1`, the growth inhibition is 99% (active).

As to `CC(C)(C)OOC(=O)/C=C\C(=O)OOC(C)(C)C`, the growth inhibition was 2%.

For the molecule `Cc1cc2c(cc1O)C(C)(C)CCC2(C)C`, the growth inhibition was 0%.

As for `N#CC(C#N)=Cc1ccc(Cl)o1`, the growth inhibition was -2%.

In the case of `COc1c(Br)cc(/C=C/[N+](=O)[O-])cc1Br`, the growth inhibition was 99% (active).

In the case of `[O]=[Sb]([OH])([OH])[c]1ccc(NC2OC(CO)C(O)C(O)C2O)cc1` (stereo not given), the growth inhibition was 2%.

In the case of `NC(=S)C1=C(N)Oc2c(c(=O)oc3ccccc23)C1c1ccc(Br)cc1` (stereo not given), the growth inhibition was 7%.

Consider `COS(=O)(=O)c1ccccc1`, for which the growth inhibition was 1%.

On to `O=[N+]([O-])c1cc[n+]([O-])c2ccccc12`, for which the growth inhibition was 98% (active).

Turning to `O=C(c1ccccc1)c1c(CC(O)c2cccnc2)n(C(=O)c2ccccc2)c2ccccc12` (stereo not given), the growth inhibition was -5%.

Consider `Nc1nc2ncnc(N)c2nc1-c1ccc(N(CCCl)CCCl)cc1`, for which the growth inhibition was -1%.

For the molecule `O=C1c2ccccc2CCC1Br` (stereo not given), the growth inhibition was -27%.

Turning to `CC1CCCC[N-]1.CC1CCCC[N-]1.N#C[S-].N#C[S-].[Cd]` (stereo not given), the growth inhibition was 10%.

For `CCOP(=O)(OCC)/C(C#N)=C/c1ccc(Br)cc1`, the growth inhibition is 11%.

Regarding `CN(CCCl)Cc1ccc(OCc2ccccc2)c(OCc2ccccc2)c1`, the growth inhibition is 0%.

Turning to `O=C(O)c1cccc2cccc(C(=O)O)c12.[Hg]`, the growth inhibition is 99% (active).

As to `S=c1[nH]c2ccccc2s1.[Pb]`, the growth inhibition was -4%.

Take `COc1ccc([As](O[As](c2ccc(OC)cc2)c2ccc(OC)cc2)c2ccc(OC)cc2)cc1`: the growth inhibition is 99% (active).

With `CC1=C/C(=C2/N=C(N(C)C)SS2)C(C)=N1`, the growth inhibition is 23%.

Consider `CN1C2CCC1c1c([nH]c3ccccc13)C2` (stereo not given), for which the growth inhibition is -7%.

Take `C[CH2][Sn]([Br])([CH2]C)[c]1ccccc1CN(C)C`: the growth inhibition is 11%.

In the case of `O=C(CCl)Nc1ccc(Cl)cc1`, the growth inhibition is 1%.

For the molecule `ClC1CCCCC1[Se](Cl)(Cl)C1CCCCC1Cl` (stereo not given), the growth inhibition is 8%.

Turning to `Cc1cc(C(C)(C)c2ccc(O)c(C)c2)ccc1O`, the growth inhibition is -1%.

Take `O=[N+]([O-])O.[In]`: the growth inhibition was 11%.

On to `[pH]1p2[pH]p3p1p3[pH]2.c1cc[c]([Ge]([c]2ccccc2)[c]2ccccc2)cc1.c1cc[c]([Ge]([c]2ccccc2)[c]2ccccc2)cc1.c1cc[c]([Ge]([c]2ccccc2)[c]2ccccc2)cc1`, for which the growth inhibition is 9%.

For the molecule `C1=CC2CCC[N-]C2N1.C1=CC2CCC[N-]C2N1.[I][Pt+2][I]` (stereo not given), the growth inhibition was 6%.

For the molecule `O=[N+]([O-])/C=C/c1cccc(F)c1`, the growth inhibition was 18%.

As for `O=[N+]([O-])c1ccc(CS(=O)(=O)C(Cl)(Cl)Cl)o1`, the growth inhibition is 8%.

Take `CC(=O)[O][Hg][c]1ccc(N)[c]([Hg][O]C(C)=O)c1`: the growth inhibition is 99% (active).

As to `CNP(=O)(Oc1cc(Cl)c(Cl)cc1Cl)N1CCN(c2ccccc2)CC1` (stereo not given), the growth inhibition was 11%.

With `Cc1ccc2c(c1)N(CCN(CCCl)CCCl)c1c(ccc3ccccc13)S2`, the growth inhibition is -1%.

As to `CC1(C(=O)O)CCCC2(C)c3cc(O)ccc3CCC12` (stereo not given), the growth inhibition was 5%.

Consider `C#CC(O)(CC)CC`, for which the growth inhibition was -1%.

As for `CC1CC[N-]C(C)C1.CN(C)C=O.[Cl][Pt][Cl]` (stereo not given), the growth inhibition was 73% (active).

On to `CN1CCN(c2ccc3nc(-c4ccc5nc(-c6ccc(N(C)CCCl)cc6)[nH]c5c4)[nH]c3c2)CC1`, for which the growth inhibition was -18%.

For the molecule `CC(=O)NNc1ccccc1`, the growth inhibition was 7%.

For the molecule `CC(C)[S-].CC(C)[S-].[Pt+2].c1ccc([PH+](c2ccccc2)c2ccccc2)cc1.c1ccc([PH+](c2ccccc2)c2ccccc2)cc1`, the growth inhibition is 7%.
